# Reference: publication PMC7862700, “An all-to-all approach to the identification of sequence-specific readers for epigenetic DNA modifications on cytosine”
# How the values were obtained:
# Experiment in all cases: DAPPL (digital affinity profiling via proximity ligation, sequencing); 10 mM Tris-HCl pH 7.5, 50 mM NaCl, 1 mM DTT, 4% glycerol, room temperature, 30 min; GST-TFs on glutathione beads, 16-mer random dsDNA library, 0.1% formaldehyde crosslink after washing; high values mean tight binding
# FEV = biological target: T1, FEV (Homo sapiens, UniProt Q99581 1-238); conditions: protein: recombinant; tags: N-terminal GST; dsDNA, one strand shown
# T1 sequence: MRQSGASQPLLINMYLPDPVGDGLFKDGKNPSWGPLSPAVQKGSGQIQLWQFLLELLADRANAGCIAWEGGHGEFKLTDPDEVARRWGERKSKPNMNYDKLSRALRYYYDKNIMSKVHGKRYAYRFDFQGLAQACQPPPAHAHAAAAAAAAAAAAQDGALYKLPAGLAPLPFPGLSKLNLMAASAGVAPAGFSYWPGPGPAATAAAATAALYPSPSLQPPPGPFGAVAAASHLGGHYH
# Procedure, shortened: (§1)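 In yeast, human transcription factors were expressed with a GST fusion, then pulled down on glutathione beads and given DNA barcodes. Pooled with a tag-only sample, they were exposed to 200 nmole of a 16-mer random double-stranded DNA library (Tris/NaCl/DTT/glycerol buffer, room temperature, 30 min), washed, crosslinked with 0.1% formaldehyde, proximity-ligated using BsaI/T4 ligase for 1 h at 37 °C, PCR-amplified and read on an Illumina NextSeq500. Each hexamer's frequency of reads for a factor, divided by the matching frequency for the tag-only sample, gives the binding signal.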
# ETV5 = ETV5 (Homo sapiens, UniProt P41161 1-510); conditions: protein: recombinant; tags: N-terminal GST; dsDNA, one strand shown
# Procedure, shortened: as §1
# HSF1 = HSF1 (Homo sapiens, UniProt Q00613 1-529); conditions: protein: recombinant; tags: N-terminal GST; chain copies: 3; dsDNA, one strand shown
# Procedure, shortened: as §1
# SPIC = biological target: T2, SPIC (Homo sapiens, UniProt Q8N5J4 1-248); conditions: protein: recombinant; tags: N-terminal GST; dsDNA, one strand shown
# T2 sequence: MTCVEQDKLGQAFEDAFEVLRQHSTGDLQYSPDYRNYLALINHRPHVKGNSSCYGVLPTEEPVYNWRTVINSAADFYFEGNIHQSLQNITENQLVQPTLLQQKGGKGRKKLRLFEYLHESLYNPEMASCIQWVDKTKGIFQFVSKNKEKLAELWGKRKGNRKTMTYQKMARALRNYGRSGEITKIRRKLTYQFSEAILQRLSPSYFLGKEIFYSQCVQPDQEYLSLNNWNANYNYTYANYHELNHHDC
# Procedure, shortened: as §1
# ELF4 = ELF4 (Homo sapiens, UniProt Q99607 1-663); conditions: protein: recombinant; tags: N-terminal GST; dsDNA, one strand shown
# Procedure, shortened: as §1
# ELK4 = biological target: T3, ELK4 (Homo sapiens, UniProt P28324-2 1-405); conditions: protein: recombinant; tags: N-terminal GST; dsDNA, one strand shown
# T3 sequence: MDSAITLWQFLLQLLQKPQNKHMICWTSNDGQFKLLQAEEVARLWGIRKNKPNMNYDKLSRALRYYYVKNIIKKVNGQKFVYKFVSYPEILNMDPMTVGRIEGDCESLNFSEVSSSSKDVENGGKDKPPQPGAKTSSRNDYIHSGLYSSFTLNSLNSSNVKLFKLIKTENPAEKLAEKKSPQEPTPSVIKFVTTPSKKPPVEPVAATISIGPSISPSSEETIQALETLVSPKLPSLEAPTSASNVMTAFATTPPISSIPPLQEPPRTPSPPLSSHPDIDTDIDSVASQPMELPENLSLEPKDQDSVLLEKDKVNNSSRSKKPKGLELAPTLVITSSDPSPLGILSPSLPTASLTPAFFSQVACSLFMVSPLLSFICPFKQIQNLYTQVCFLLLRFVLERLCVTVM
# Procedure, shortened: as §1
# ETV2 = biological target: T4, ETV2 (Homo sapiens, UniProt O00321 1-342); conditions: protein: recombinant; tags: N-terminal GST; dsDNA, one strand shown
# T4 sequence: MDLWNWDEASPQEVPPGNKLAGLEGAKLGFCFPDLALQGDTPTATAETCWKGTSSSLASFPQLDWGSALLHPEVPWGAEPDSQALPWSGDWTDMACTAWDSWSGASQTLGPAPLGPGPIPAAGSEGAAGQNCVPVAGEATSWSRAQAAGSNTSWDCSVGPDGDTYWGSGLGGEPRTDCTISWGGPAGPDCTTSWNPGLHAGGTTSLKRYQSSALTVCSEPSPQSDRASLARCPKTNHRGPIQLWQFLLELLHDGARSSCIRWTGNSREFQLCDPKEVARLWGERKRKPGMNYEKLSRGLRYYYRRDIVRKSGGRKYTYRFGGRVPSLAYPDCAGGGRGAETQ
# Procedure, shortened: as §1
# ELF3 = biological target: T5, ELF3 (Homo sapiens, UniProt P78545 1-371); conditions: protein: recombinant; tags: N-terminal GST; dsDNA, one strand shown
# T5 sequence: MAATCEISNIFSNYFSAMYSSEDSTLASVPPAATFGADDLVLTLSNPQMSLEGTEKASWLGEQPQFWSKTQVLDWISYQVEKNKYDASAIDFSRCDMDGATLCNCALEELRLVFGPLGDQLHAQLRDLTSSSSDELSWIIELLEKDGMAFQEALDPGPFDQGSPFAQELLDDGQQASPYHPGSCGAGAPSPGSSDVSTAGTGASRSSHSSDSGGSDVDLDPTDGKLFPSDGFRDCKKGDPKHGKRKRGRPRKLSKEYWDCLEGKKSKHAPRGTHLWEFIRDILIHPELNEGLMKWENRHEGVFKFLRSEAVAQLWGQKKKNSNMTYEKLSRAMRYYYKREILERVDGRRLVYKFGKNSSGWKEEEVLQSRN
# Procedure, shortened: as §1
# CRX = CRX (Homo sapiens, UniProt O43186 1-299); conditions: protein: recombinant; tags: N-terminal GST; dsDNA, one strand shown
# Procedure, shortened: as §1
# ETV1 = ETV1 (Homo sapiens, UniProt P50549 1-477); conditions: protein: recombinant; tags: N-terminal GST; dsDNA, one strand shown
# Procedure, shortened: as §1
# ERF = biological target: T6, ERF (Homo sapiens, UniProt P50548 1-548); conditions: protein: recombinant; tags: N-terminal GST; dsDNA, one strand shown
# T6 sequence: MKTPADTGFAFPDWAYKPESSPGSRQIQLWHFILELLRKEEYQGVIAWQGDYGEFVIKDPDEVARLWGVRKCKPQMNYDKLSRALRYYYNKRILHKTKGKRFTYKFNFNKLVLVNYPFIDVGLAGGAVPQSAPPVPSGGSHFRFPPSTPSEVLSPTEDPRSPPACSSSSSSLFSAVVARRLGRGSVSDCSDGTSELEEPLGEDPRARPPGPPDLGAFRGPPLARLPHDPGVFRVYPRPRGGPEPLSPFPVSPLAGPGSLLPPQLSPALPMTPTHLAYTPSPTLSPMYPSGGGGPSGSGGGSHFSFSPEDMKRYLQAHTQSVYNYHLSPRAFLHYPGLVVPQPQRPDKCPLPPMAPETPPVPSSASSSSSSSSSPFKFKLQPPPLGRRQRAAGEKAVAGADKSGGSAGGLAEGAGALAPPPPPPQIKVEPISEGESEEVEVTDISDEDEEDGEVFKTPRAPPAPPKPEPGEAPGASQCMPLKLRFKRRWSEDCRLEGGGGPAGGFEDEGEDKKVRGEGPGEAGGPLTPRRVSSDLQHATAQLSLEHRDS
# Procedure, shortened: as §1
# ETV3L = biological target: T7, ETV3L (Homo sapiens, UniProt Q6ZN32 1-361); conditions: protein: recombinant; tags: N-terminal GST; dsDNA, one strand shown
# T7 sequence: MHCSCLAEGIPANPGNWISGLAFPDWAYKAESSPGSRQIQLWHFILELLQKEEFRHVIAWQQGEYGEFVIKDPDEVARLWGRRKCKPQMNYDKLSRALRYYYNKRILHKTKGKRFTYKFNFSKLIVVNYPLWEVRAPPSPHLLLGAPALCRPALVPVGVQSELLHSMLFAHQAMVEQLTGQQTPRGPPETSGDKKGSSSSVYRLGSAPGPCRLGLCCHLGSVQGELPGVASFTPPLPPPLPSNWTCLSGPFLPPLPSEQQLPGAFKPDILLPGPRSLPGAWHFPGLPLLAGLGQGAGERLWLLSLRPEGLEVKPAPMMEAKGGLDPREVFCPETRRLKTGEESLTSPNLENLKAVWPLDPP
# Procedure, shortened: as §1
# ETS2 = biological target: T8, ETS2 (Homo sapiens, UniProt P15036 1-469); conditions: protein: recombinant; tags: N-terminal GST; dsDNA, one strand shown
# T8 sequence: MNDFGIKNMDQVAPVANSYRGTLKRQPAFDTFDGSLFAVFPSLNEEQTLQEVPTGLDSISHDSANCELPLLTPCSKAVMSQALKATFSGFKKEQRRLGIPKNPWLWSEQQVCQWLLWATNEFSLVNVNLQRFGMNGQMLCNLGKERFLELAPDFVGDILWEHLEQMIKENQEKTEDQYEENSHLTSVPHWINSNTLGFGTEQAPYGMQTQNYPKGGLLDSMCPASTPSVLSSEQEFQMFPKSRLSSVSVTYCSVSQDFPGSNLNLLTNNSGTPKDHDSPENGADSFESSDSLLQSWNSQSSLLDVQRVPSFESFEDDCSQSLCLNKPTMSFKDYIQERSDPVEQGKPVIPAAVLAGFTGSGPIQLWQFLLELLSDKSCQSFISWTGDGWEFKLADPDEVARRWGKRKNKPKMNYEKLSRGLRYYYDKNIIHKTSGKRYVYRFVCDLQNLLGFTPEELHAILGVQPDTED
# Procedure, shortened: as §1
# SPDEF = biological target: T9, SPDEF (Homo sapiens, UniProt O95238 1-335); conditions: protein: recombinant; tags: N-terminal GST; dsDNA, one strand shown
# T9 sequence: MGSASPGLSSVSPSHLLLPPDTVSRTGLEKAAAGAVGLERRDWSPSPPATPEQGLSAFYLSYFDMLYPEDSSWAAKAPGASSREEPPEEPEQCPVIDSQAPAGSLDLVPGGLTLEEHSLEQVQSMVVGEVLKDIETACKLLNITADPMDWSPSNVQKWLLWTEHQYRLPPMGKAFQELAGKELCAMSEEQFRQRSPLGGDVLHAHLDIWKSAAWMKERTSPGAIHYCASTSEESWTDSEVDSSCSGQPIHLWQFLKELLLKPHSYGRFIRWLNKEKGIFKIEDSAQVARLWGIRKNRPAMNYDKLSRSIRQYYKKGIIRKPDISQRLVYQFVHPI
# Procedure, shortened: as §1
# ETV7 = biological target: T10, ETV7 (Homo sapiens, UniProt Q9Y603 1-341); conditions: protein: recombinant; tags: N-terminal GST; dsDNA, one strand shown
# T10 sequence: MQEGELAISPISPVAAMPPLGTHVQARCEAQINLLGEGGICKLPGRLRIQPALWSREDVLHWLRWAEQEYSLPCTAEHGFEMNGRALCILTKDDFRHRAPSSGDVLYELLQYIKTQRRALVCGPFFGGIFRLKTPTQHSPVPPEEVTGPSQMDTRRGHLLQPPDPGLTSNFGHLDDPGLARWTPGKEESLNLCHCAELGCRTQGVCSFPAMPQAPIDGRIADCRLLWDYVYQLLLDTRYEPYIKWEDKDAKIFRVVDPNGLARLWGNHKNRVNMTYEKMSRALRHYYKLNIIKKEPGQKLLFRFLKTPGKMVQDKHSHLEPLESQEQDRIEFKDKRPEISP
# Procedure, shortened: as §1
# ELF5 = biological target: T11, ELF5 (Homo sapiens, UniProt Q9UKW6-2 1-255); conditions: protein: recombinant; tags: N-terminal GST; dsDNA, one strand shown
# T11 sequence: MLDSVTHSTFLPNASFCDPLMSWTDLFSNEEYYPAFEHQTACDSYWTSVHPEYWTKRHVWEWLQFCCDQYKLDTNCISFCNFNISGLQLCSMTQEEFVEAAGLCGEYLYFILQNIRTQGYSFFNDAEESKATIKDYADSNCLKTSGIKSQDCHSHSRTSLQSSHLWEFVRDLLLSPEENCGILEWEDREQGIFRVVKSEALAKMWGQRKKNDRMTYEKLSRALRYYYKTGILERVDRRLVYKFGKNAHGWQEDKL
# Procedure, shortened: as §1
# ETV3 = biological target: T12, ETV3 (Homo sapiens, UniProt P41162-2 1-143); conditions: protein: recombinant; tags: N-terminal GST; dsDNA, one strand shown
# T12 sequence: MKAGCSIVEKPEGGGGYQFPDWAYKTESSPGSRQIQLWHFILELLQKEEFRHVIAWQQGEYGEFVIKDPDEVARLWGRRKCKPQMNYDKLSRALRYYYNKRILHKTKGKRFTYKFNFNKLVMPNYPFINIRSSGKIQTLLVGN
# Procedure, shortened: as §1
# ETV6 = ETV6 (Homo sapiens, UniProt P41212 1-452); conditions: protein: recombinant; tags: N-terminal GST; dsDNA, one strand shown
# Procedure, shortened: as §1
# Chain of ETV6 (P41212 whole entry): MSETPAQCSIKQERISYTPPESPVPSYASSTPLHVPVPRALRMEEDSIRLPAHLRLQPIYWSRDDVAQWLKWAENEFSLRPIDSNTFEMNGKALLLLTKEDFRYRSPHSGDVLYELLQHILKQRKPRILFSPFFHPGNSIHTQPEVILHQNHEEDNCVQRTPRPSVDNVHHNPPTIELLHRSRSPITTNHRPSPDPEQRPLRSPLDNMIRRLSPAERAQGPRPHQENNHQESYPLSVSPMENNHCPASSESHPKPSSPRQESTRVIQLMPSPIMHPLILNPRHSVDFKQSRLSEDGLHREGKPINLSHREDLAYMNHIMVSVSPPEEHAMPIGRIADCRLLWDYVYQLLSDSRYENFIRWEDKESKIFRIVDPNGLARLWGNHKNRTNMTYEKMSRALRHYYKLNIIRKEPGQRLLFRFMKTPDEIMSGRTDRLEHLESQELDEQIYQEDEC
# Chain of ELF4 (Q99607 whole entry): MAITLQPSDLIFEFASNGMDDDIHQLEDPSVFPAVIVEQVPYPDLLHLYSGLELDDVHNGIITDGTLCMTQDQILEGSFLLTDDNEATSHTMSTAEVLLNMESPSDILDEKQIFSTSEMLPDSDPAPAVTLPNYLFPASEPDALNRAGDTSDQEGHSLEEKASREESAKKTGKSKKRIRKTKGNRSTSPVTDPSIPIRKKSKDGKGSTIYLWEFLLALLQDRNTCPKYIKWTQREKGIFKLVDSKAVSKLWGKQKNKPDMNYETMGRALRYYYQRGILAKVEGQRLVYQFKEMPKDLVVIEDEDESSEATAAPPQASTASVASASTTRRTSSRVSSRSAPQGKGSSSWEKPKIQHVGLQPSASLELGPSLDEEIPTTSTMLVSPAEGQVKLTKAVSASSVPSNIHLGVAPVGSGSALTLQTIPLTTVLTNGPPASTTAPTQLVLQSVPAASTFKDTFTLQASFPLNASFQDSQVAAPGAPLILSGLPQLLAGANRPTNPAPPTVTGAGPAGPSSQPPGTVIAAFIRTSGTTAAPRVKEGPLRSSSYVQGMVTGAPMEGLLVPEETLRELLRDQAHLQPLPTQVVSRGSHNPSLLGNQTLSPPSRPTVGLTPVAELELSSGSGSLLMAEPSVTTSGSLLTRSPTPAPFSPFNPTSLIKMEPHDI
# Chain of CRX (O43186 whole entry): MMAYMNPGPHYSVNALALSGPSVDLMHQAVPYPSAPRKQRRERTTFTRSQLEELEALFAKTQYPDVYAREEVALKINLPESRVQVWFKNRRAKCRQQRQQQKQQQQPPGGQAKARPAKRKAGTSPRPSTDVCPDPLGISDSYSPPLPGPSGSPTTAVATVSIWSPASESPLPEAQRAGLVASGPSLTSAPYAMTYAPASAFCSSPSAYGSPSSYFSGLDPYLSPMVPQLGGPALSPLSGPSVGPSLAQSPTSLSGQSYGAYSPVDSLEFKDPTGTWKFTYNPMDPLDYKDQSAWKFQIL
# Chain of HSF1 (Q00613 whole entry): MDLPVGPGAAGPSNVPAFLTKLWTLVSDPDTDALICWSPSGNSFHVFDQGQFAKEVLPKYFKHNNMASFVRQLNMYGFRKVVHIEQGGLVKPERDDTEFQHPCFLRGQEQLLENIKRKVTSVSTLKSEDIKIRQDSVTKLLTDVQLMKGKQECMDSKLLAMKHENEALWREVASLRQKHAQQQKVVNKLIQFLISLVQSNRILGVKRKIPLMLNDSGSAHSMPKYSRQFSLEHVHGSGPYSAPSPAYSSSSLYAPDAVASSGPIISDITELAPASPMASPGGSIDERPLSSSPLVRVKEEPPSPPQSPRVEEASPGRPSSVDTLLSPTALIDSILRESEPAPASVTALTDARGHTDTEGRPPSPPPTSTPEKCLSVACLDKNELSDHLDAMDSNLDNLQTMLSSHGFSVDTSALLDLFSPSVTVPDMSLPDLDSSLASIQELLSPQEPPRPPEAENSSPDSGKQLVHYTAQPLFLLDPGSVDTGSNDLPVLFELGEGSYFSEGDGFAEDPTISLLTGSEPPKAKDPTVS
# Chain of ETV5 (P41161 whole entry): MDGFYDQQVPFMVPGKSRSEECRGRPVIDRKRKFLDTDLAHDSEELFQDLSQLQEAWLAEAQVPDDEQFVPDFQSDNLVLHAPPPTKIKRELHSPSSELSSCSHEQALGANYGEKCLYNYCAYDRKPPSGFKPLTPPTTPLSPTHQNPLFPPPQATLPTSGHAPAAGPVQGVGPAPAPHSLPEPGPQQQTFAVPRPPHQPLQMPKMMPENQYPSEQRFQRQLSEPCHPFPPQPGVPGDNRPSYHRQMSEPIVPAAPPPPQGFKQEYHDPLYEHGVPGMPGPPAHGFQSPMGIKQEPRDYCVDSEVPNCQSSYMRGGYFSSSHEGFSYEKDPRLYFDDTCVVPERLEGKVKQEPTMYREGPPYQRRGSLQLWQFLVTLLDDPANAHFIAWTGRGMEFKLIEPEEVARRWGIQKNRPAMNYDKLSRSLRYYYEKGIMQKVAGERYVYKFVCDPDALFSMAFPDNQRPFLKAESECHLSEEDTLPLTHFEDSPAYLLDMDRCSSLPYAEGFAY
# Chain of ETV1 (P50549 whole entry): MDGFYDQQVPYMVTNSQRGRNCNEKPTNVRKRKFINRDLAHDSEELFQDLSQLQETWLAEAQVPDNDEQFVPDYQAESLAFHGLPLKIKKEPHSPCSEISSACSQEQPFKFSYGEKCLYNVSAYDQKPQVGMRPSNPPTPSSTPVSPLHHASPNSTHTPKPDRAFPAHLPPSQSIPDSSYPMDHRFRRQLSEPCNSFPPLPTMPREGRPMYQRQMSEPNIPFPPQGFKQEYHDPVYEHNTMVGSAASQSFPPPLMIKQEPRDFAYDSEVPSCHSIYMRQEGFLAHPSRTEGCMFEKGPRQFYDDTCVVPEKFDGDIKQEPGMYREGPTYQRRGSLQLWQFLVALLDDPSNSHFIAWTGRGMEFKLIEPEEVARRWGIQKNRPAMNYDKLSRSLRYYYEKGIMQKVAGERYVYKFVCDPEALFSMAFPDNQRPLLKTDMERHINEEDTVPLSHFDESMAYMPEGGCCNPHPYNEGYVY
sequence,measurement,setting,value
CTTTTC,binding signal,FEV,"1.39 fold enrichment (6-mer frequency, TF over GST control)"
same,binding signal,ETV5,"1.44 fold enrichment (6-mer frequency, TF over GST control)"
same,binding signal,HSF1,"1.5 fold enrichment (6-mer frequency, TF over GST control)"
same,binding signal,SPIC,"1.45 fold enrichment (6-mer frequency, TF over GST control)"
same,binding signal,ELF4,"1.43 fold enrichment (6-mer frequency, TF over GST control)"
same,binding signal,ELK4,"1.49 fold enrichment (6-mer frequency, TF over GST control)"
same,binding signal,ETV2,"1.48 fold enrichment (6-mer frequency, TF over GST control)"
same,binding signal,ELF3,"1.48 fold enrichment (6-mer frequency, TF over GST control)"
same,binding signal,CRX,"1.25 fold enrichment (6-mer frequency, TF over GST control)"
same,binding signal,ETV1,"1.4 fold enrichment (6-mer frequency, TF over GST control)"
same,binding signal,ERF,"1.33 fold enrichment (6-mer frequency, TF over GST control)"
same,binding signal,ETV3L,"1.48 fold enrichment (6-mer frequency, TF over GST control)"
same,binding signal,ETS2,"1.33 fold enrichment (6-mer frequency, TF over GST control)"
same,binding signal,SPDEF,"1.49 fold enrichment (6-mer frequency, TF over GST control)"
same,binding signal,ETV7,"1.49 fold enrichment (6-mer frequency, TF over GST control)"
same,binding signal,ELF5,"1.58 fold enrichment (6-mer frequency, TF over GST control)"
same,binding signal,ETV3,"1.69 fold enrichment (6-mer frequency, TF over GST control)"
same,binding signal,ETV6,"1.57 fold enrichment (6-mer frequency, TF over GST control)"
